Measured values reported in PubChem BioAssay (NCATS).
Values joined by “and” are separate entries in the source; they are usually repeats but may differ in a detail not shown here. Equal values may be shown once. Inconclusive results are not listed. Active and inactive are the calls of the source. Unless noted, calls follow the shape of the dose curve; as a rule, active = well fitted curve in either direction with a large enough effect (not every such curve was filed as active); inconclusive = small, poorly fitted or top-dose-only effect, or another doubt; inactive = flat fitted curve, though single readings scatter.

Experiments:
[1] = NFAT Signaling Pathway (AID 444); details: Jurkat NFAT-bla M1, carbachol, beta-lactamase ratio, 5 h;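 also: carbachol stimulus at about its EC50 of 1 µM final; % is scaled to controls: 0 for no effect and ±100 for the full control effect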
Summary of the method: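 Jurkat cells with NFAT-driven β-lactamase reporter and co-expressed M1 receptor, stimulated with carbachol (final 1 uM, ~EC50), compound titration, 5 h at 37 °C. CCF4 loaded 1 h at RT; 460/530 nm ratio gave %activity and AC50.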

[2] = Stat Signaling Pathway (AID 446);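 also: ME-180 cervical cancer cells given 40 pM IL-6 alongside compound; SIE-controlled beta-lactamase reporter measured as 460/530 nm FRET emission ratio; % is scaled to controls: 0 for no effect and ±100 for the full control effect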
Summary of the method: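 Overnight-plated ME-180 cells bearing a STAT Inducible Element beta-lactamase reporter; 5 h co-exposure to compound and 40 pM IL-6; values normalized to 300 pM IL-6 and 125 nM JAK inhibitor controls.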

[3] = molecular target: Glucocorticoid receptor (Homo sapiens) (UniProt P04150); assay: GR-GFP Redistribution (AID 450;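 active = compounds whose dose series gives a full or clear partial fitted curve of increased nuclear translocation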; also: potency is read from the fitted curve at half-maximal effect); details: U2OS GR-GFP nuclear translocation, laser cytometry, 2 h
[4] = molecular target: Mitogen-activated protein kinase 10 (Mus musculus) (UniProt Q61831); assay: JNK3 AlphaScreen Assay (AID 530);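 also: kinase came from lysate of stimulated human HepG2 cells; signal reports phosphorylation of biotinylated GST-cJun 1-79 at Ser73 with 10 µM ATP; % is scaled to controls: 0 for no effect and ±100 for the full control effect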
Summary of the method: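 Activity was read by AlphaScreen after JNK3-containing HepG2 lysate (cytokine pre-activated) phosphorylated biotinylated GST-cJun with 10 uM ATP at room temperature. Phospho-Ser73 cJun antibody with Protein-A acceptor beads provided detection.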

[5] = AP1 Signaling Pathway (AID 357);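 also: ME-180 reporter cells stimulated with EGF at its EC50 level; % is scaled to controls: 0 for no effect and ±100 for the full control effect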
Summary of the method: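 Read-out was the 460nm/530nm emission ratio (excitation 405nm) after CCF4 loading for 2.5 hours at room temperature. Cells carried an AP-1-driven beta-lactamase reporter, were stimulated with EC50 EGF plus compound for 5 hours, and AC50 values came from titrations.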

[6] = Cell Viability - BJ (AID 421; calls by dose curve;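 also: potency is read from the fitted curve at half-maximal effect; cells exposed to compound for 40 hours at 37 °C before readout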); details: BJ fibroblast viability, qHTS
Summary of the method: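 Quantitative HTS: ATP depletion in BJ cells after 40 hr compound exposure in complete culture medium, detected with CellTiter-Glo; AC50 from standard Hill fits.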

[7] = Cell Viability - Jurkat (AID 426;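 active = dose-dependent loss of cell ATP signal giving a full or clear fitted curve, ranked by lower potency value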;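 also: potency is read from the fitted curve at half-maximal effect; cells exposed to compound for 40 hours at 37 °C before ATP read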); details: qHTS
Summary of the method: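 Cells of the human T-cell leukemia line Jurkat (E6-1) are seeded at 5000 per well, treated with compound across a concentration range for 40 hours at 37 °C, then lysed with CellTiter-Glo; luminescence reports ATP.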

[8] = Cell Viability - Hek293 (AID 427;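 active = compounds whose dose-response curve shows a full or clear partial loss of cell viability, called from curve shape rather than a numeric limit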;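 also: potency is read from the fitted curve at half-maximal effect; cells exposed to compound for 40 hours at 37 °C before reading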); details: qHTS
Summary of the method: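 AC50 values derive from Hill-modelled concentration-response of ATP-based luminescence, normalized between DMSO-only and 100 uM tamoxifen controls. Cells were exposed in complete culture medium for 40 hr at 37 °C before detection.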

[9] = Cell Viability - HepG2 (AID 433; calls by dose curve;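 also: potency is read from the fitted curve at half-maximal effect; potency for ATP loss meaning cytotoxicity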); details: qHTS
Summary of the method: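 Cytotoxicity is scored as loss of intracellular ATP in HepG2 cells exposed to compounds for 40 h. Concentration-response curves, normalized to DMSO and 100 uM tamoxifen, give AC50 values.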

[10] = Cell Viability - MRC5 (AID 434; calls by dose curve;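 also: potency is read from the fitted curve at half-maximal effect; potency reflects cytotoxicity seen as loss of intracellular ATP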); details: MRC5 lung fibroblast viability, qHTS
Summary of the method: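 ATP luminescence read-out (CellTiter-Glo, 20 min RT) after 40 hr, 37 °C compound exposure of 1500 MRC5 cells/well. Data normalized to DMSO (basal) and 100 uM tamoxifen (100% inhibition); AC50 from standard Hill equation.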

[11] = Cell Viability - SK-N-SH (AID 435; calls by dose curve;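 also: potency is read from the fitted curve at half-maximal effect; compound exposure lasted 40 h at 37 °C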); details: SK-N-SH neuroblastoma cell viability qHTS
Summary of the method: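 Cells seeded at 1500 per well and incubated 5 hr at 37 °C. Compound added, then 40 hr at 37 °C. CellTiter-Glo added, 20 min at room temperature, luminescence read.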

[12] = Cell Viability - N2a (AID 540; active = well fitted curve in the direction sought with a large enough effect; an effect the other way counts as inactive or inconclusive;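 also: cells exposed to compound for 40 h at 37 °C; plate controls were DMSO alone for no effect and tamoxifen control for full effect; nearly all actives have a fitted effect of over 45% in size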); details: N2a mouse neuroblastoma cell viability; activity change, negative = cytotoxicity: at 92.2 µM (top of the series)
Summary of the method: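 Cytotoxicity was scored as loss of cellular ATP in N2a cells, a mouse neuroblastoma line. Compounds are applied in a qHTS concentration series for 40 hr at 37 °C.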

[13] = Cell Viability - NIH 3T3 (AID 541; active = well fitted curve in the direction sought with a large enough effect; an effect the other way counts as inactive or inconclusive;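 also: plate controls were DMSO alone for no effect and tamoxifen positive control for full effect; nearly all actives have a fitted effect of over 25% in size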); details: NIH 3T3 cell viability, qHTS; activity change, negative = cytotoxicity: at 92.2 µM (top of the series)
Summary of the method: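 Cells seeded at 1000/well, rested 5 hr at 37 °C, then dosed and incubated 40 hr at 37 °C. CellTiter-Glo added, 20 min room temperature, luminescence read. AC50 by Hill fit.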

[14] = Cell Viability - HUV-EC-C (AID 542; active = well fitted curve in the direction sought with a large enough effect; an effect the other way counts as inactive or inconclusive; also: % is scaled to controls: 0 for no effect and ±100 for the full control effect; nearly all actives have a fitted effect of over 35% in size)
Summary of the method: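 Cells were seeded at 1000 per well and incubated 5 hr at 37 °C before compound addition. After 40 hr at 37 °C, CellTiter-Glo reagent was added for 20 min and luminescence read. AC50 values came from Hill-equation modelling.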

[15] = Cell Viability - Mesenchymal (AID 546; active = well fitted curve in the direction sought with a large enough effect; an effect the other way counts as inactive or inconclusive;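 also: cells exposed to compound for 40 hours before reading; 0% = DMSO only and -100% = 100 µM tamoxifen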)
Summary of the method: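 Human renal mesenchymal cells (glomerulus-derived), 1000 cells/well, 5 hr 37 °C pre-incubation; compound 40 hr, 37 °C; CellTiter-Glo, 20 min RT; luminescence; AC50 via Hill equation.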

[16] = molecular target: Glucocorticoid receptor (Homo sapiens) (UniProt P04150); assay: GR-EFC Redistribution (AID 451; calls by dose curve; also: potency is read from the fitted curve at half-maximal effect); details: CHO-K1 GR-EFC translocation, beta-gal luminescence, 2 h
Summary of the method: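 CHO-K1 cells expressing nuclear EA and GR-ED fragments of b-gal; compounds titrated up to 46 uM final, 2 h at 37 C. GR nuclear translocation read as complemented b-gal luminescence after 1 h RT detection.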

[17] = Cell Viability - H-4-II-E (AID 543; active = well fitted curve in the direction sought with a large enough effect; an effect the other way counts as inactive or inconclusive; also: % is scaled to controls: 0 for no effect and ±100 for the full control effect; nearly all actives have a fitted effect of over 35% in size)
Summary of the method: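 Cells seeded at 1500 per well and rested 5 hr; compounds added; 40 hr incubation at 37 °C; CellTiter-Glo added, 20 min at room temperature; luminescence read. Hill-equation fits gave AC50.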

[18] = Cell Viability - SH-SY5Y (AID 544; active = well fitted curve in the direction sought with a large enough effect; an effect the other way counts as inactive or inconclusive;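 also: 0% = DMSO alone and -100% = 100 µM tamoxifen; nearly all actives have a fitted effect of over 55% in size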); details: SH-SY5Y neuroblastoma cell viability; viability change, negative = cytotoxic: at 92.2 µM (top of the series)
Summary of the method: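 Cells were plated at 1500 per well and allowed 5 hr at 37 °C. Compounds were added across a concentration range and incubated 40 hr at 37 °C. CellTiter-Glo was added for 20 min at room temperature before luminescence reading.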

[19] = Cell Viability - Renal Proximal Tubule (AID 545; active = well fitted curve in the direction sought with a large enough effect; an effect the other way counts as inactive or inconclusive;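 also: 0% = DMSO only and -100% = 100 µM tamoxifen; nearly all actives have a fitted effect of over 40% in size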)
Summary of the method: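 Cytotoxicity is scored as a concentration-dependent drop in cellular ATP in primary rat renal proximal tubule cells exposed for 40 hr. AC50 derives from Hill modelling.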

Chain of Glucocorticoid receptor (Homo sapiens) (P04150 whole entry, looked up, the tested form may be a part): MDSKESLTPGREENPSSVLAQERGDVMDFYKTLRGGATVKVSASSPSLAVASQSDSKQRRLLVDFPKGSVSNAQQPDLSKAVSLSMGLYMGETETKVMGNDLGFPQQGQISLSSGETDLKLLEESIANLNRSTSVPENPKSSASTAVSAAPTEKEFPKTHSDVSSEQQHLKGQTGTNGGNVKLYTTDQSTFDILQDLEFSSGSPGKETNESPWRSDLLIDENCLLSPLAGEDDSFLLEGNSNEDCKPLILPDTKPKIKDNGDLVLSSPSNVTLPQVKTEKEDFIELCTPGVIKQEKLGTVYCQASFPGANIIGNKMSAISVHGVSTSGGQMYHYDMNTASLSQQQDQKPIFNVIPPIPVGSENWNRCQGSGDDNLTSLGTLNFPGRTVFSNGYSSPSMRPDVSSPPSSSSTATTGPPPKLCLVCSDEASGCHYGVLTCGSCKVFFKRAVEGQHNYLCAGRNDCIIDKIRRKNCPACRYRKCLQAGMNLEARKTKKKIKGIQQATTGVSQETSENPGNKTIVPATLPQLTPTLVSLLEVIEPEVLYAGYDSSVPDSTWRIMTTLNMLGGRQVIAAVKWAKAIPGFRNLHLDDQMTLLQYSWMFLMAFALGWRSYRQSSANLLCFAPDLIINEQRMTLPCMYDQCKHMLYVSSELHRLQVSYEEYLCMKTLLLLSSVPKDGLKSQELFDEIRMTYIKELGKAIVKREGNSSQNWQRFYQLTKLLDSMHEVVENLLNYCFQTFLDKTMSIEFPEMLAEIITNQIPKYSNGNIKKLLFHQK

CN(C)CCCN1c2ccccc2CCc2ccc(Cl)cc21
active: activity change, negative = inhibition ([1]; at 17.2 µM (top of the series)) -83%
inactive: outcome [2] | Potency [3] > 46 µM and > 20.6 µM | outcome [4]

Clc1ccccc1C(c1ccccc1)(c1ccccc1)n1ccnc1
inactive: outcome [2] | Potency [3] > 46 µM and > 20.6 µM | outcome [4]

CC(C)NCC(O)COc1ccc(CCOCC2CC2)cc1 (centres undefined)
inactive: outcome [5] | outcome [2] | Potency [3] > 20.6 µM

COc1cc2nc(N3CCN(C(=O)C4COc5ccccc5O4)CC3)nc(N)c2cc1OC (centres undefined)
inactive: outcome [5] | outcome [2]

OCCN1CCN(CCCN2c3ccccc3Sc3ccc(C(F)(F)F)cc32)CC1
inactive: outcome [5] | outcome [2] | Potency [3] > 46 µM and > 20.6 µM | outcome [4]

CN(C)C(=N)N=C(N)N
inactive: outcome [5] | activity change, negative = inhibition ([1]; at 17.2 µM (top of the series)) -11.6% | outcome [2] | Potency [3] > 20.6 µM | outcome [4]

Cc1ccc(-c2cc(C(F)(F)F)nn2-c2ccc(S(N)(=O)=O)cc2)cc1
active: activity change, negative = cytotoxicity [13] -132%
inactive: Potency [6] > 92 µM | Potency [7] > 92 µM | Potency [8] > 92 µM | Potency [9] > 92 µM | Potency [10] > 92 µM | Potency [11] > 92 µM | outcome [4] | activity change, negative = cytotoxicity [12] -43.6% | outcome [14] | outcome [15]

Cc1cc(C(C)(C)C)cc(C)c1CC1=NCCN1
inactive: outcome [5] | outcome [2] | Potency [3] > 46 µM and > 20.6 µM | outcome [4]

CN(C)CCOC(c1ccccc1)c1ccccc1
inactive: outcome [5] | outcome [2] | outcome [4]

O=C(c1ccc(OCCN2CCCCC2)cc1)c1c(-c2ccc(O)cc2)sc2cc(O)ccc12
inactive: outcome [5] | outcome [2] | Potency [3] > 46 µM and > 20.6 µM

Cc1cc(C(C)(C)C)c(O)c(C)c1CC1=NCCN1
inactive: outcome [5] | outcome [2] | Potency [3] > 46 µM and > 20.6 µM | Potency [16] > 46 µM and > 20.6 µM | outcome [4]

CC(C)NCC(O)c1ccc(O)c(O)c1 (centres undefined)
inactive: Potency [6] > 92 µM | Potency [8] > 92 µM | Potency [9] > 92 µM | Potency [10] > 92 µM | Potency [11] > 92 µM | outcome [4] | activity change, negative = cytotoxicity [12] 0.719% | Potency [13] | outcome [14] | Potency [17] | Potency [18] | Potency [19] | outcome [15]

CN1CCN(CCCN2c3ccccc3Sc3ccc(Cl)cc32)CC1
inactive: outcome [5] | activity change, negative = inhibition ([1]; at 17.2 µM (top of the series)) -28.9% | outcome [2] | outcome [4]

CN(Cc1cnc2nc(N)nc(N)c2n1)c1ccc(C(=O)N[C@@H](CCC(=O)O)C(=O)O)cc1
inactive: outcome [4]

CN1CCN2c3ccccc3Cc3ccccc3C2C1 (centres undefined)
inactive: outcome [5] | outcome [2] | Potency [3] > 20.6 µM

CS(=O)(=O)Nc1ccc([N+](=O)[O-])cc1Oc1ccccc1
inactive: outcome [5] | activity change, negative = inhibition ([1]; at 17.2 µM (top of the series)) -5.4% and -1.94% | outcome [2] | outcome [4]

CCCCc1oc2ccccc2c1C(=O)c1cc(I)c(OCCN(CC)CC)c(I)c1
inactive: outcome [5] | activity change, negative = inhibition ([1]; at 17.2 µM (top of the series)) 4.27% | outcome [2] | outcome [4]

COC(=O)Nc1nc2ccc(C(=O)c3cccs3)cc2[nH]1
inactive: outcome [2] | Potency [3] > 46 µM and > 20.6 µM | outcome [4]
active: activity change, negative = inhibition ([1]; at 17.2 µM (top of the series)) -68.4%

O=C1N(c2ccccc2)c2ccccc2C1(Cc1ccncc1)Cc1ccncc1
inactive: outcome [5] | activity change, negative = inhibition ([1]; at 38 µM (top of the series)) -6.55% | outcome [2] | Potency [3] > 46 µM | outcome [4]

CN1CCC(=C2c3ccccc3CC(=O)c3sccc32)CC1
inactive: outcome [5] | outcome [2] | Potency [3] > 46 µM and > 20.6 µM | outcome [4]
active: activity change, negative = inhibition ([1]; at 17.2 µM (top of the series)) -94.3%

O=C(CCCN1CCC(O)(c2ccc(Cl)cc2)CC1)c1ccc(F)cc1
inactive: outcome [5] | activity change, negative = inhibition ([1]; at 38 µM (top of the series)) -17.8% | outcome [2] | outcome [4]

CNCCCC12CCC(c3ccccc31)c1ccccc12
inactive: outcome [5] | outcome [2] | Potency [3] > 46 µM and > 20.6 µM | Potency [16] > 46 µM and > 20.6 µM | outcome [4]

CCOC(=O)C(C)(C)Oc1ccc(Cl)cc1
inactive: outcome [5] | activity change, negative = inhibition ([1]; at 38 µM (top of the series)) -4.66% | outcome [2] | Potency [3] > 46 µM | outcome [4]

CN1CCC(=C2c3ccccc3C=Cc3ccccc32)CC1
active: activity change, negative = inhibition ([1]; at 17.2 µM (top of the series)) -67.8%
inactive: outcome [5] | outcome [2] | Potency [3] > 46 µM and > 20.6 µM | outcome [4]

Clc1ccc(C(c2ccccc2Cl)C(Cl)Cl)cc1 (centres undefined)
inactive: Potency [9] > 92 µM | Potency [13] | outcome [14] | Potency [19] | outcome [15]
active: activity change, negative = cytotoxicity [12] -100%

NCCc1cnc[nH]1
inactive: outcome [5] | activity change, negative = inhibition ([1]; at 38 µM (top of the series)) 2.96% | outcome [2] | Potency [3] > 46 µM | outcome [4]

CCOC(=O)Nc1ccc(NCc2ccc(F)cc2)nc1N
inactive: outcome [5] | activity change, negative = inhibition ([1]; at 38 µM (top of the series)) -3.88% | outcome [2] | Potency [3] > 46 µM | outcome [4]

OCCN(CCO)c1nc(N2CCCCC2)c2nc(N(CCO)CCO)nc(N3CCCCC3)c2n1
inactive: activity change, negative = inhibition ([1]; at 17.2 µM (top of the series)) 7.02% and -24.7% | activity change, negative = inhibition ([1]; at 38 µM (top of the series)) -0.6% | outcome [2] | outcome [4]

O=C(c1ccc(F)cc1)C1CCN(CCn2c(=O)[nH]c3ccccc3c2=O)CC1
inactive: outcome [5] | activity change, negative = inhibition ([1]; at 17.2 µM (top of the series)) -11.4% and -13.2% | outcome [2] | Potency [3] > 46 µM and > 20.6 µM | outcome [4]
